# Reference: PubChem BioAssay
# Activity calls are given as the source filed them. Unless noted, how the calls were made is not given here.
# Key:
# [1] = resazurin metabolic signal in HepG2 cells – cell-based, resazurin fluorescence, 24 h, PK04 Diversity Set, profiling panel (AID 1172); details: HepG2 viability, higher = more signal
# [2] = budding yeast growth changes without added modifier – OD600, strain BY4716, 24 h, basal condition, primary screen (AID 1173); details: S. cerevisiae BY4716 growth, OD600, 24 h; higher = more signal, called active from +8 up or from −8 down
# [3] = viability profiling in MM1S myeloma cells – cell-based, resazurin fluorescence, basal, 24 h, PK04 Diversity Set, profiling panel (AID 1174); details: higher = more signal, called active from +8 up or from −8 down;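 further: MM1S multiple myeloma cell line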
# [4] = biological target: Dihydroorotate dehydrogenase (quinone), mitochondrial (Plasmodium falciparum (isolate 3D7)) (UniProt Q08210); assay: inhibition of P. falciparum DHODH – biochemical, C-terminal His tag, absorbance 600 nm, primary screen (AID 1175); details: PfDHODH enzyme, DCIP absorbance 600 nm; higher = more signal, called active from +8 up or from −8 down;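 further: recombinant parasite enzyme with a five histidine tag at its C terminus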
# [5] = inhibition of PAO1 biofilm formation – strain PAO1, LB-PBS medium, absorbance 600 nm, primary screen (AID 1176); details: P. aeruginosa PAO1 growth/biofilm, A600, 12 h; higher = more signal
# [6] = growth modulation of vineyard yeast isolate – strain RM11-1a, OD600, basal, 24 h, primary screen (AID 1177);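 further: cultures grown under basal conditions with no added stressor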; details: S. cerevisiae RM11-1a growth, OD600, 24 h; higher = more signal, called active from +8 up or from −8 down
# [7] = growth of efflux-deficient E. coli DRC39 – strain DRC39, OD650, 24 h, E. coli filamentation inducers, primary screen (AID 1178);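 further: growth measured as culture turbidity by optical density at 650 nm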; details: E. coli DRC39 acrAB, higher = more signal, called active from +8 up or from −8 down
# [8] = growth of efflux-deficient E. coli DRC39 – strain DRC39, OD650, 48 h, E. coli filamentation inducers, primary screen (AID 1179);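 further: screen aims at cell division blockers that make cells filament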; details: E. coli DRC39 delta-acrAB growth, higher = more signal, called active from +8 up or from −8 down
# [9] = viability profiling in RPMI8226 myeloma cells – cell-based, resazurin fluorescence, basal, 24 h, PK04 Diversity Set, profiling panel (AID 1180); details: higher = more signal;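 further: RPMI8826 multiple myeloma cell line at 5000 cells per well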
# [10] = biological target: E3 ubiquitin-protein ligase XIAP (Homo sapiens) (UniProt P98170); assay: small molecules binding XIAP protein – biophysical, small-molecule microarray, fluorescence 635 nm, primary screen (AID 1181); details: higher = more signal;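 further: score merges 667 nm emission and signal to noise over triplicate slides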
# [11] = tested on: XIP peptide (Xip251-270) binding; assay: XIP fragment 251-270 binding compounds – biochemical, small-molecule microarray, fluorescence 635/667 nm, 0.1 µg/mL protein, primary screen (AID 1182); details: fluorescent protein binding, 635 nm, higher = more signal, called active from +8 up or from −8 down
# XIP peptide (Xip251-270) = assay: compounds binding XIP fragment 251-270 – biochemical, small-molecule microarray, fluorescence 635/667 nm, 0.5 µg/mL protein, primary screen (AID 1183); details: fluorescence 635 nm, higher = more signal
# [12] = blood-stage malaria parasite viability loss – strain 3D7, DAPI fluorescence, 100 nL, primary screen (AID 1184);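 further: parasites grown inside human red blood cells in medium with human serum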; details: P. falciparum 3D7 growth, 3 d, higher = more signal
# [13] = biological target: Homeobox protein Hox-A13 (Mus musculus) (UniProt Q62424); assay: disruptors of Hoxa13 oligonucleotide interaction – biochemical, fluorescence polarization, labeled oligonucleotide, primary screen (AID 1185); details: Hoxa13:DNA binding, 15 min, higher = more signal, called active from +8 up or from −8 down
# Homeobox protein Hox-A13 (Mus musculus), sequence (Q62424 whole entry, looked up): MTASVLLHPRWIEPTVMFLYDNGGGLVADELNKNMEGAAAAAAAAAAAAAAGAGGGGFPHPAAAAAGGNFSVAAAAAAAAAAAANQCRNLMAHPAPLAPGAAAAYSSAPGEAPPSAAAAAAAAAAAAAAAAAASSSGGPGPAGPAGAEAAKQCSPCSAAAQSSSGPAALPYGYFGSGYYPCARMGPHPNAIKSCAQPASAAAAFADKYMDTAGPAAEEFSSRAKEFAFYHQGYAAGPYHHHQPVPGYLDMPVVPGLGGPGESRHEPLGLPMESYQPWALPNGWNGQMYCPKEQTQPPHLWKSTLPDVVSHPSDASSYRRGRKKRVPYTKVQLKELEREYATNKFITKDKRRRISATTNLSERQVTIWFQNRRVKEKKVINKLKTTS
# E3 ubiquitin-protein ligase XIAP (Homo sapiens), sequence (P98170 whole entry, looked up, the tested form may be a part): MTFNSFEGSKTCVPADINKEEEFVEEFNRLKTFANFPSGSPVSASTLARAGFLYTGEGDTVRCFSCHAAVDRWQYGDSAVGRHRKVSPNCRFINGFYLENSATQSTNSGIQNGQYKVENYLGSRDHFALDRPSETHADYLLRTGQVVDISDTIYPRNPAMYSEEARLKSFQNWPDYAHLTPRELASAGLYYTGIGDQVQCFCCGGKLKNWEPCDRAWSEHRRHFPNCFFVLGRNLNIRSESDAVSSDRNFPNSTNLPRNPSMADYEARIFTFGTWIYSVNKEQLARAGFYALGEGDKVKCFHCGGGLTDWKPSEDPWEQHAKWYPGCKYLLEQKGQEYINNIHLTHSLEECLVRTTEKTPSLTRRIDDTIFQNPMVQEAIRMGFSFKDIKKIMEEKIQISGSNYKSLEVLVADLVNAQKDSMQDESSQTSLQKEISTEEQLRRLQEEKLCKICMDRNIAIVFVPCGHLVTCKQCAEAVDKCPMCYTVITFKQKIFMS
# Dihydroorotate dehydrogenase (quinone), mitochondrial (Plasmodium falciparum (isolate 3D7)), sequence (Q08210 whole entry, looked up): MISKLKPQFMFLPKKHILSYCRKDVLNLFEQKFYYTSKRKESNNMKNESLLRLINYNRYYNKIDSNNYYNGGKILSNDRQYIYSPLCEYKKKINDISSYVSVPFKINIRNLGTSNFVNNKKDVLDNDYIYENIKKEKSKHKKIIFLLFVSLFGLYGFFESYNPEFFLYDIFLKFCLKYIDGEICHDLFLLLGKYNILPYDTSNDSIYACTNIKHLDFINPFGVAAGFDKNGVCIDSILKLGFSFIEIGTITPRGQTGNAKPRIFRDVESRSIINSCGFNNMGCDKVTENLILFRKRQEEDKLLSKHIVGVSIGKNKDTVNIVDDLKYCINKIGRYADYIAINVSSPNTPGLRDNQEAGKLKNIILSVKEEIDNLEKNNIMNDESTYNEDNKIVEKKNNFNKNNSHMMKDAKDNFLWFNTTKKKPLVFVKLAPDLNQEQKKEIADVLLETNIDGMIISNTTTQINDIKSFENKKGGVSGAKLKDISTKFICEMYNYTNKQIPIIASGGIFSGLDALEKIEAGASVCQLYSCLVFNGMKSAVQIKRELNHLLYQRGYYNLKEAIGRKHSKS
Compound,z-score [1],z-score [2],z-score [3],composite z-score [4],z-score [5],z-score [6],z-score [7],z-score [8],z-score [9],composite z-score [10],composite z-score [11],composite z-score (XIP peptide (Xip251-270)),z-score [12],z-score [13]
CC[C@@H](c1ccccc1)n1c(=O)n2n(c1=O)[C@H]1[C@H](O)[C@@H]3O[C@@H]3C(=NOCC(C)C)[C@H]1CC2,-0.0871,0.747 (inactive),-0.349 (inactive),0.777 (inactive),-0.413 (inactive),0.49 (inactive),0.258 (inactive),-1.31 (inactive),0.0402,-0.0525,-0.242 (inactive),0.68,-0.265,-2.28 (inactive)
C#CCCCON=C1C[C@@H](O)[C@@H](O)[C@@H]2[C@@H]3C(=O)N(c4cccc(Oc5ccccc5)c4)C(=O)[C@@H]3CC[C@@H]12,0.32,-1.13 (inactive),0.47 (inactive),1 (inactive),-0.601 (inactive),-0.293 (inactive),-0.146 (inactive),-0.0303 (inactive),0.868,0.0153,-0.0382 (inactive),0.481,-1.96,-5.65 (inactive)
CCc1cc2c(nc1CC)CCN(CCC(C)=NOC[C@@H](O)COCc1ccco1)C2,-0.596,-1.12 (inactive),-0.24 (inactive),-0.127 (inactive),-0.0174 (inactive),-0.727 (inactive),0.377 (inactive),0.389 (inactive),-0.0388,0.183,2.62 (inactive),0.679,0.15,-6.02 (inactive)
COC(=O)CC=C[C@H](C)[C@H](CO)NS(=O)(=O)c1ccc(C)cc1,-0.502,-0.342 (inactive),-0.701 (inactive),0.0702 (inactive),1.09 (inactive),-0.513 (inactive),-0.586 (inactive),-0.6 (inactive),0.139,-0.123,-0.291 (inactive),0.507,0.225,-1.56 (inactive)
CCOC(=O)[C@H](Cc1ccccc1)NC(=O)CCC1CC(OC(=O)NCc2ccc3c(c2)OCO3)CC2(CCCC(COC(=O)NCC(c3ccccc3)c3ccccc3)O2)O1 (stereo not given in full),0.56,-1.14 (inactive),0.328 (inactive),-0.219 (inactive),0.405 (inactive),0.445 (inactive),0.816 (inactive),0.381 (inactive),0.909,-0.0351,0.48 (inactive),0.308,-0.909,-3.45 (inactive)
C[C@@H]1C=CCC(=O)OC[C@H](C)C(=O)N[C@@H](C)C(=O)OC1,0.29,0.128 (inactive),0.617 (inactive),0.474 (inactive),-0.537 (inactive),0.317 (inactive),0.6 (inactive),0.879 (inactive),0.361,-0.113,0.0195 (inactive),-0.059,-0.207,0.442 (inactive)
CO[C@@H]1COC(=O)CC=C[C@@H](C)[C@@H]2C=C[C@H](O)[C@@H](COC(=O)CCC[C@H]1C)O2,0.696,-1.19 (inactive),0.492 (inactive),-0.24 (inactive),-0.95 (inactive),-0.725 (inactive),0.118 (inactive),-0.195 (inactive),0.401,-0.12,0.0426 (inactive),0.152,0.149,-0.262 (inactive)
CC(C)CN1CCc2nc(-c3ccccc3)c3c(c2CC1)CO[C@@H](C)C3,0.652,-0.368 (inactive),0.389 (inactive),0.496 (inactive),-0.458 (inactive),-0.284 (inactive),-0.274 (inactive),-0.328 (inactive),0.711,-0.0964,0.277 (inactive),-0.399,-0.235,-0.219 (inactive)
CCc1cc2c(nc1CC)CCN(CCC(C)=NOC[C@@H](O)[C@H]1O[C@@H]3OC(C)(C)O[C@@H]3[C@H]1O)C2,-0.595,0.0824 (inactive),-0.244 (inactive),-0.439 (inactive),0.535 (inactive),-0.752 (inactive),0.548 (inactive),-0.953 (inactive),-0.269,-0.365,0.221 (inactive),0.267,0.204,-5.4 (inactive)
CCOC(=O)NN=C1C[C@@H](O)[C@@H](O)[C@@H]2[C@@H]3C(=O)N(C(C)(C)C)C(=O)[C@@H]3CC[C@@H]12,-0.119,0.381 (inactive),-0.387 (inactive),0.0062 (inactive),-0.495 (inactive),-1.23 (inactive),-0.654 (inactive),-0.0961 (inactive),-0.559,0.167,0.63 (inactive),-0.145,0.439,-1.69 (inactive)
O=C1C[C@@H](O)[C@@H](O)[C@@H]2[C@@H]3C(=O)N(C4CCCCC4)C(=O)[C@@H]3CC[C@H]12,0.513,0.44 (inactive),-0.122 (inactive),0.349 (inactive),-0.319 (inactive),-0.247 (inactive),-0.0543 (inactive),-0.292 (inactive),0.288,-0.0454,-0.149 (inactive),0.349,0.266,0.34 (inactive)
COc1ccc(O[C@H]2C=C[C@@H](c3ccccc3)O[C@@H]2COC(=O)CCC(C)=NOC(C)CN2CCCCc3nc(C)c(C)cc32)cc1 (stereo not given in full),0.957,0.756 (inactive),1.1 (inactive),0.0159 (inactive),-0.279 (inactive),0.181 (inactive),0.825 (inactive),0.42 (inactive),0.948,0.533,0.422 (inactive),-0.674,-1.34,-2.19 (inactive)
O=C1[C@H]2[C@H]3[C@H](O)[C@H](O)CC(=NOC[C@@H](O)COCc4ccco4)[C@H]3CC[C@H]2C(=O)N1c1cccc(Oc2ccccc2)c1,0.957,0.22 (inactive),-0.654 (inactive),-0.365 (inactive),0.741 (inactive),-0.183 (inactive),0.916 (inactive),1.33 (inactive),-0.192,-0.295,0.283 (inactive),0.638,0.499,0.338 (inactive)
CC(C)[C@H](NC(=O)OC(C)(C)C)[C@@H](O)CC(=O)OC(C)(C)C,-0.811,-0.448 (inactive),0.351 (inactive),0.0945 (inactive),-0.506 (inactive),0.259 (inactive),-1.69 (inactive),-0.998 (inactive),0.496,-0.102,-0.182 (inactive),-0.4,-1.75,-0.799 (inactive)
COCCNC(=O)OCC1CCCC2(CC(OC(=O)NCCc3ccc(F)cc3)CC(CCC(=O)N[C@@H](C)C(=O)OC)O2)O1 (stereo not given in full),0.864,-0.183 (inactive),0.899 (inactive),-0.0746 (inactive),0.262 (inactive),0.684 (inactive),0.963 (inactive),1.16 (inactive),1.07,-0.216,0.417 (inactive),0.579,-1.82,-3.44 (inactive)
O=C1[C@H]2[C@H]3[C@H](O)[C@H](O)CC(=NOCc4ccccc4)[C@H]3CC[C@H]2C(=O)N1c1ccc(F)cc1F,1.15,-1.51 (inactive),-0.254 (inactive),-0.738 (inactive),0.328 (inactive),-0.645 (inactive),0.586 (inactive),0.535 (inactive),1.28,0.104,-0.0939 (inactive),0.159,-1.08,1.02 (inactive)
O=C1C[C@@H](O)[C@@H](O)[C@@H]2[C@@H]3C(=O)N(c4cccc(Oc5ccccc5)c4)C(=O)[C@@H]3CC[C@@H]12,-0.165,-0.208 (inactive),0.207 (inactive),-0.453 (inactive),-0.708 (inactive),-0.25 (inactive),-0.65 (inactive),-0.644 (inactive),-0.0298,-0.102,-0.0811 (inactive),0.726,-0.61,-4.11 (inactive)
CO[C@@H]1COC(=O)CCC[C@@H](C)[C@H](OC)COC(=O)CCC[C@H]1C,0.733,1.47 (inactive),0.367 (inactive),-0.0732 (inactive),-0.667 (inactive),1.6 (inactive),0.265 (inactive),-0.65 (inactive),0.276,-0.256,-0.201 (inactive),0.201,-0.0787,-1.03 (inactive)
CO[C@@H]1COC(=O)CC=C[C@@H](C)[C@@H]2C=C[C@@H](O)[C@@H](COC(=O)CC=C[C@H]1C)O2,0.234,-1.29 (inactive),0.604 (inactive),-1.34 (inactive),0.683 (inactive),-2.03 (inactive),-0.0072 (inactive),-0.392 (inactive),-0.501,0.0304,0.794 (inactive),-0.317,0.328,-0.816 (inactive)
CC(CCN1CCCCc2nc(C)c(C)cc21)=NOC(C)CN1CCCCc2nc(C)c(C)cc21 (stereo not given),0.149,-0.211 (inactive),-0.29 (inactive),0.159 (inactive),0.216 (inactive),0.596 (inactive),0.5 (inactive),-0.024 (inactive),0.643,0.24,0.29 (inactive),0.805,-0.883,-5.75 (inactive)
